Screens: PubChem BioAssay, several laboratories
MEKK2 WT-MEK5 = raises or lowers MEK5 binding to wildtype human MEKK2 PB1 domain; bead flow cytometry, Alexa488-MEK5 binding to MEKK2 WT; actives lie on both sides; hit rate 1.1% among 290,000; binding response (% of control), % at 10 µM; Q9Y2U5; in the data active = binding response below about 67% or above about 130%
MEKK3 PB1 HTS = modulators (inhibitors or enhancers) of MEK5 binding to human MEKK3 PB1 domain. Q99759. bead-based flow cytometry, Alexa488-MEK5 binding to MEKK3; actives lie on both sides; 0 = blocked by unlabeled MEK5, 100 = vehicle. hit rate 1.4% among 290,000. binding response (% of control), % at 10 µM;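 active = binding response more than 3 SD above or below the average of its plate-row segment, actives on both sides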;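 also: Alexa488 bead fluorescence after subtracting the streptavidin-only scavenger bead signal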
Target sequence (Q99759 whole entry, looked up, the tested form may be a part): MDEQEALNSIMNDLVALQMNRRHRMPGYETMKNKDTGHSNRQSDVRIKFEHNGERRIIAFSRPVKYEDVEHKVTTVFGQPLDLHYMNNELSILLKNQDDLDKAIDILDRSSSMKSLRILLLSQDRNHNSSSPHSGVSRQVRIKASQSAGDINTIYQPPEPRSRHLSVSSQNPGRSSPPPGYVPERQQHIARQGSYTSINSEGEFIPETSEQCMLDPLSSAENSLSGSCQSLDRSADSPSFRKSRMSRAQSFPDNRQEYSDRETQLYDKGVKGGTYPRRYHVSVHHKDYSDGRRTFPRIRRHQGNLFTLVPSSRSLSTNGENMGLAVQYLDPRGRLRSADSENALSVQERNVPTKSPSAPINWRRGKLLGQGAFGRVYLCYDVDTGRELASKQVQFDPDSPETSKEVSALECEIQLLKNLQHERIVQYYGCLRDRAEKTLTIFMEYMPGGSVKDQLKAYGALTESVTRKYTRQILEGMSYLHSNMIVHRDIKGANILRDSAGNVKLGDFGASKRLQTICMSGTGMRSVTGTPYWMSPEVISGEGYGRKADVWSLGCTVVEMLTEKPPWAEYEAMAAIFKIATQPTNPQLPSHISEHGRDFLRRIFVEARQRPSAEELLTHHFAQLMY
SKN-1 inh = blocks SKN-1 activity in C. elegans. C. elegans VP596 Pgst-4::GFP/RFP ratio, acrylamide-induced, 24 h. inhibition, % at 21.8 µM. hit rate 0.49% among 360,000;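 active = interference check ratio from 0.5 to 1.5 plus GFP to RFP signal ratio inhibition reaching or exceeding a fixed threshold, cut at about 30% in these data, passing the limit was not always enough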
MEKK2 mut-MEK5 = signal of MEK5 binding to mutant human MEKK2 PB1 domain; bead flow cytometry, Alexa488-MEK5 binding to MEKK2 mutant; percent response, % at 10 µM; hit rate 0.35% among 290,000; AID 1530; in the data active = percent response above about 24%, passing the limit was not always enough
NRP1-CendR mod = NRP-1/CendR interaction modulation; O14786; FAM-RPARPAR peptide binding to NRP-1, fluorescence polarization; inhibition, % at 25 µM; hit rate 0.85% among 360,000; AID 602438;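 active = inhibition or corrected inhibition above about 18%, plus a signal ratio from 0.5 to 1.5, limit read from the data, passing the limit was not always enough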
MEKK2wt confirm = raises or lowers MEK5 binding to wildtype human MEKK2, retest; hit rate 2.4% among 5,900; shares compounds with MEKK3 PB1 HTS; bead flow cytometry, Alexa488-MEK5 binding to MEKK2 WT; actives lie on both sides; binding response (% of control), % at 10 µM; in the data active = binding response below about 16% or above about 210%; inactive = in between
MEKK2mut confirm = signal of MEK5 binding to mutant human MEKK2, retest. hit rate 2% among 5,900. percent response, % at 10 µM. bead flow cytometry, Alexa488-MEK5 binding to MEKK2 mutant. shares compounds with MEKK3 PB1 HTS; in the data active = percent response mostly above about 71%, no sharp cut-off; inactive = mostly below about 38%;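 also: higher means compound restores mutant binding toward wildtype level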
MEKK3-MEK5 inh = confirmation of inhibitors of MEK5 binding to human MEKK3. shares compounds with MEKK3 PB1 HTS. bead flow cytometry, Alexa488-MEK5 binding to MEKK3; hits give low values. binding response (% of control), % at 10 µM. hit rate 1.8% among 5,900. AID 1894;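 active = binding response below 72% of control, or above a set upper limit, though filed actives all read lower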;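 also: 100% = DMSO only wells and 0% = binding blocked by excess unlabeled MEK5; lower values mean stronger disruption of MEK5 binding to MEKK3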
* hit, by the source's call; . = not tested or not shown; ! = not active in a repeat; [ ] = dose if it differs, or a comment. Shown are actives, neighbours in structure and some others; about 3.2% of the full set was active somewhere.

SMILES	MEKK2 WT-MEK5	MEKK3 PB1 HTS	SKN-1 inh	MEKK2 mut-MEK5	NRP1-CendR mod	MEKK2wt confirm	MEKK2mut confirm	MEKK3-MEK5 inh
C=CCc1ccc(OCC(O)CN2CCCCC2C)c(OC)c1 (stereo not drawn)	136*	104	10	42*	-4	123	15	101
CCCCN(C(=O)CC1CCCC1)c1c(N)n(Cc2ccccc2)c(=O)[nH]c1=O	.	.	7	.	3	.	.	.
Cc1ccc(C(=O)CC(C(=O)O)n2cnc([N+](=O)[O-])n2)cc1 (stereo not drawn)	55	49*[inhibitor]	-1	-14	9	106	2	104
O=C(C[n+]1cccc2ccccc21)c1ccc(Br)cc1	.	24*[inhibitor]	8	234*	-30	107	1	91
Cc1ccc(C)c(NC(=O)CN(C)C(=O)C2=NNC(=O)CC2)c1	.	.	11	.	0	.	.	.
N=c1c2c(ncn1CCN1CCOCC1)Oc1ccc3ccccc3c1C2c1ccccc1 (stereo not drawn)	141*	106	-3	15	-2	124	4	101
CN1CCN(C(=O)N2c3ccccc3C=Cc3ccccc32)CC1	0.0*[inhibitor]	0.0*[inhibitor]	-13	-26	-8	107	4	103
C#CCOCCOCCOCCNc1nc(N2CCN(C(=O)[C@H]([C@@H](C)CC)n3cc([C@@H](N)CC(C)C)nn3)CC2)nc(N2CCN(C(=O)[C@H]([C@@H](C)CC)n3cc([C@@H](N)CC(C)C)nn3)CC2)n1	223*	116	16	87*	15	180	45	104
COC(=O)c1ccc(N2Cc3ccccc3/C2=N\C(=O)Nc2ccccc2)cc1	104	137*	6	0	12	101	6	105
S=c1[nH]nc(-c2ccc(Cl)cc2)n1-c1ccc2c(c1)OCCO2	109	197*	13	1	8	1.0*[inhibitor]	-29	2.0*
O=C(O)c1ccc(-n2c(O)c(C=C3N=c4ccccc4=N3)sc2=S)cc1	78	98	2	-7	-51	.	.	.
COC(=O)C1=C(C)NC(=O)NC1c1ccc([N+](=O)[O-])o1 (stereo not drawn)	98	98	17	0	-2	.	.	.
Cc1ccc(C(=O)NCc2nnc(SCC(=O)Nc3ccccc3)n2C)cc1	106	105	-5	-2	3	.	.	.
CCOC(=O)[C@]12CCC=C1N(Cc1cccc3ccccc13)C(=O)[C@H](CC(=O)N1CCCC1)C2	.	.	15	.	5	.	.	.
COC(=O)[C@@]1(C(C)C)N=C(c2cc(OC)c(OC)c(OC)c2)[C@]2(O1)C(=O)N(C)c1ccccc12	.	.	2	.	0	.	.	.
COc1ccc([C@H]2CC(=O)C=C(c3ccc4ncccc4c3)C2)cc1OC	.	.	8	.	-4	.	.	.
COC(=O)C1CCN(CCCOc2ccc(CN3CCN(c4ccc([N+](=O)[O-])cc4)CC3)cc2)CC1	141*	106	-4	30	-2	110	4	98
CC(=O)Nc1ccc(C(=O)OCC(=O)/C(C#N)=C(\C)N)cc1	104	105	-4	-2	1	.	.	.
CCC(C)Cn1cnc2c(SCc3ccccc3F)nc(N)nc21 (stereo not drawn)	.	.	12	.	-7	.	.	.
CSc1ccc(/C=C/C(=O)OCC(=O)c2ccc[nH]2)cc1	.	.	-9	.	-16	.	.	.
Cc1ccc(O)c(NC(=O)CSc2n[nH]c(C)c2[N+](=O)[O-])c1	109	104	-1	6	0	.	.	.
Cc1ccc(NC(=O)C2(c3cccs3)CCOCC2)cc1C	96	69*[inhibitor]	3	-1	-7	97	-2	98
O=C(CSc1ccc2ccccc2c1)NC1CCCc2ccccc21 (stereo not drawn)	107	130*	-3	1	9	100	1	102
Fc1cccc(CCN2CCNC[C@@H]2Cc2ccccc2)c1	110	102	2	5	0	.	.	.
COc1ccc(-c2cc(-c3cc(C)ccc3O)[nH]n2)cc1	99	101	6	-8	-1	.	.	.
SMILES	MEKK2 WT-MEK5	MEKK3 PB1 HTS	SKN-1 inh	MEKK2 mut-MEK5	NRP1-CendR mod	MEKK2wt confirm	MEKK2mut confirm	MEKK3-MEK5 inh
Cc1ccc(S(=O)(=O)N(C)CCCC(=O)n2nc(C)cc2C)cc1	0.0*[inhibitor]	0.0*[inhibitor]	26	-39	2	103	-2	103
COc1ccc(C(CCN2CCCCC2)c2c(OC)cc(OC)c3c(-c4ccccc4)cc(=O)oc23)cc1 (stereo not drawn)	182*	106	6	26*	4	153	22	106
O=C(Nc1c(C(=O)C2CC2)oc2ccccc12)c1ccc(Cl)cc1	111	145*	0	1	-7	102	5	102
CCN(CC)CC#CCC(O)(c1ccccc1)C1CCCC1 (stereo not drawn)	46*[inhibitor]	95	7	-2	0	116	4	106
CCOC(=O)C1(C)CCN1C(=O)c1cc(F)ccc1C (stereo not drawn)	.	.	-2	.	2	.	.	.
CCOc1cc(C2NN=C(c3ccccc3)S2)ccc1OCc1ccc(F)cc1 (stereo not drawn)	0.0*[inhibitor]	0.0*[inhibitor]	5	-16	0	97	-7	95
CCCCn1nnnc1C(c1cc2ccccc2o1)N1CCCCC1 (stereo not drawn)	.	.	8	.	-11	.	.	.
CCCc1cc(=O)n2[nH]c(C)nc2n1	103	101	-1	3	-3	.	.	.
CCCn1c(N2CCN(C(=O)N3CCCCC3)CC2)nc2ccccc21	2.0*[inhibitor]	2.0*[inhibitor]	6	-18	9	104	1	101
Cc1[nH]c2ccccc2c1/C=N/NC(=S)NC(C)C	18*	98	-1	144*	-72	105	4	96
CCOC(=O)c1cc(CC)sc1NC(=O)C1CC(=O)NN1Cc1ccccc1 (stereo not drawn)	108	101	5	13	7	.	.	.
COc1ccc(CCC(=O)Nc2cc(S(=O)(=O)N3CCCCC3)ccc2N(C)C)cc1	.	.	5	.	12	.	.	.
COc1cccc(NC(=O)CSc2nnc(-c3ccc(C)cc3)o2)c1	84	82*[inhibitor]	4	-6	-4	104	3	102
CCOC(=O)/C(C#N)=C\c1c(OCC)n(CC)c2ccccc12	109	134*	14	1	8	104	1	106
CC(C)NCC(O)c1ccc(NS(C)(=O)=O)cc1 (stereo not drawn)	119	122*!	-9	6	-6	101	-5	99
CC(CCN1CCC(CN2C(=O)C(=O)NC[C@@H]2Cc2ccccc2)CC1)c1ccccc1 (stereo partly drawn)	.	.	-13	.	2	.	.	.
COc1ccccc1OCCC(=O)OCC(=O)Nc1ccc(Br)cc1	108	134*	3	1	0	102	2	103
